Rows were chosen to be rich in hits. Some 5.9% of all compounds tested hit in one or more screens of this group.
KB-3-1 tox: qHTS assay for MDR1-selective chemotherapeutics: Primary screen using the parental adenocarcinoma cell KB-3-1. KB-3-1 viability, CellTiter-Glo ATP luminescence, 72 h. Potency, µM (doses to about 46.1 µM), actives largely listed as cytotoxic. 400,000 compounds, 1.4% hits. AID 1347075, 2019; further: on the % scale 0 is the no-effect control and ±100 the full control effect; nearly all actives have a fitted effect of over 60% in size
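Luminescent ATP read-out (CellTiter-Glo) measures survival of drug-naive KB-3-1 cells after 72 h compound exposure at 37 °C. Titration series was screened from lowest to highest concentration, with DMSO vehicle plates as background controls.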
TGFb inhibitor: qHTS for Inhibitors of TGF-b. 410,000 compounds, 1.2% hits. Potency, µM (top dose mostly 46.1 µM), inactives show at the highest dose activity, negative = inhibition, most hits filed as inhibitors. HepG2 CAGA-GFP TGF-b/SMAD3 reporter, GFP fluorescence, 18 h; TGF-beta stimulated, 500 pg/mL final; further: on the % scale 0 is the no-effect control and ±100 the full control effect; nearly all actives have a fitted effect of over 65% in size
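Inhibition was scored as loss of TGF-beta-induced (500 pg/mL final, 18 hours, 37 degrees C) GFP in HEPG2 cells carrying a CAGA-GFP reporter, in DMEM with 1% FBS. Well GFP was summed per cell; Activity was normalised to unstimulated and stimulated DMSO wells, then concentration-response fitting.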
HepG2 tox-1: qHTS for Inhibitors of TGF-b: Cytotox Counterscreen | HepG2 CAGA-GFP viability, ATP luminescence, 18 h | Potency, µM (titrated, usually from 46.1 µM), for inactives: top-dose activity change, negative = cytotoxicity, most hits filed as cytotoxic | 410,000 compounds, 0.76% hits | AID 588856, 2011
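HepG2 CAGA-GFP cells (1000/well, DMEM with 1% FBS) received compound, then TGF-beta at 500 pg/mL final, and were incubated 18 hours at 37 degrees C. Viability was read by CellTiter-Glo luminescence. Media-only wells were set as complete cell-killing and DMSO as no toxicity.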
ATXN viability: Viability Counterscreen for Primary qHTS for Inhibitors of ATXN expression; S2 cells (HEK-293 line with an ATXN2-luciferase reporter) viability, CellTiter-Fluor protease fluorescence, 24 h; Potency, µM (doses to about 56.7 µM), most hits filed as cytotoxic; 400,000 compounds, 0.49% hits; further: nearly all actives have a fitted effect of over 40% in size
KB-V1 cytotox: qHTS assay for MDR1-selective chemotherapeutics: Primary screen using the drug-selected MDR subline cells KB-V1; KB-V1 MDR cells viability, CellTiter-Glo, 72 h; Potency, µM (highest dose often 46.1 µM), hits mostly cytotoxic; 400,000 compounds, 3.4% hits; further: on the % scale 0 is the no-effect control and ±100 the full control effect; nearly all actives have a fitted effect of over 60% in size
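Cytotoxicity via CellTiter-Glo luminescence after 72 h compound exposure at 37 degrees C. Cells: drug-selected KB-V1 line, DMEM phenol-red free plus 10% FBS. Compounds tested at multiple concentrations; normalized data fitted to concentration-effect curves.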
ATXN2 expr inh: Primary qHTS for Inhibitors of ATXN expression | HEK-293 ATXN2-luciferase reporter, luminescence, 24 h | Potency, µM (series often up to 57 µM), for inactives: at the top dose activity change, negative = inhibition, actives largely listed as inhibitors | 360,000 compounds, 0.72% hits | AID 1745845, 2022; further: on the % scale 0 is the no-effect control and ±100 the full control effect; nearly all actives have a fitted effect of over 55% in size
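qHTS (up to 57 uM final) was run with 24 h compound exposure of reporter cells at 37 °C. Each well was multiplexed: SteadyGlo luminescence measured ATXN2-luciferase expression after a fluorogenic Gly-Phe-AFC viability readout (25 uM final).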
TGFb confirm: qHTS for Inhibitors of TGF-b: Confirmation of Cherry Picks; 1,600 compounds, 63% hits; HepG2 CAGA-GFP TGF-b reporter, GFP fluorescence, 18 h; cells stimulated with TGF-beta, 500 pg/mL; shares compounds with TGFb inhibitor; Potency, µM (doses to about 46.1 µM), for the others: top-dose activity, negative = inhibition, usual class: inhibitors; AID 720534, 2013; further: on the % scale 0 is the no-effect control and ±100 the full control effect; nearly all actives have a fitted effect of over 65% in size
HepG2 tox-2: qHTS for Inhibitors of TGF-b: Cytotox Counterscreen for Cherry Picks; shares compounds with TGFb inhibitor; HepG2 CAGA-GFP viability, ATP luminescence, 18 h; cells stimulated with TGF-beta, 500 pg/mL; Potency, µM (series often up to 46.1 µM), without a hit: top-dose activity, negative = cytotoxicity, most hits filed as inhibitors; 1,600 compounds, 27% hits; AID 720535, 2013; further: on the % scale 0 is the no-effect control and ±100 the full control effect; nearly all actives have a fitted effect of over 70% in size
CCL64 TGFb inh: qHTS for Inhibitors of TGF-b: CCL64 Cells Orthogonal Assay for Cherry Picks; 1,600 compounds, 41% hits; CCL64 CAGA-GFP reporter, TGF-b stimulated, GFP fluorescence, 18 h; AID 720536, 2013; shares compounds with TGFb inhibitor; Potency, µM (top dose mostly 46.1 µM), for the others: top-dose activity, negative = inhibition, usual class: inhibitors; further: nearly all actives have a fitted effect of over 65% in size
TGFb COP inh: qHTS for Inhibitors of TGF-b: Hit Validation in HepG2 Cells using COP promoter; shares compounds with TGFb inhibitor; HepG2 COP-GFP TGF-b reporter, GFP fluorescence, 18 h; cells stimulated by added recombinant TGF-beta; Potency, µM (highest dose often 46.1 µM), for the others: top-dose activity, negative = inhibition, hits mostly inhibitors; 1,600 compounds, 3% hits; AID 720537, 2013; further: nearly all actives have a fitted effect of over 70% in size
Numbers without * were called inactive; ! = a repeat was not active. The call rests on the fitted dose curve; in most records, active means well fitted curve in the direction sought with a large enough effect; inconclusive means small, poorly fitted or top-dose-only effect, or another doubt; inactive means no such curve, though single readings can be large; an effect the other way counts as inactive or inconclusive. Potency means the concentration at half of the fitted maximal effect.

For C[C@@H](C(=O)NCCc1ccccc1)N1C(=O)N2CCc3c([nH]c4ccccc34)[C@@]2(C)C1=O the results were KB-3-1 tox inactive, TGFb inhibitor 10µM*, HepG2 tox-1 -29%, ATXN viability inconclusive, KB-V1 cytotox inactive, ATXN2 expr inh 1%, TGFb confirm 16µM*, HepG2 tox-2 inconclusive, CCL64 TGFb inh inconclusive and TGFb COP inh -2%.
`CCOc1ccc(C(=O)Nc2ccc(N3CCN(C(C)=O)CC3)cc2)cc1[N+](=O)[O-]` gave KB-3-1 tox inactive, TGFb inhibitor 1%, HepG2 tox-1 -7%, ATXN viability inactive and KB-V1 cytotox inconclusive.
`Nc1nc2ccccc2n1Cc1ccc(F)cc1` gave ATXN viability inactive and ATXN2 expr inh -16%.
COC(=O)[C@@]1(Cc2ccccc2)[C@H]2C(=O)N(Cc3ccccc3)C(=O)[C@H]2[C@H]2CN=C(SCC3CC3)N21 was read as KB-3-1 tox inactive, TGFb inhibitor 11µM*, HepG2 tox-1 -15%, ATXN viability inconclusive, KB-V1 cytotox inactive, ATXN2 expr inh -17%, TGFb confirm inconclusive, HepG2 tox-2 inconclusive, CCL64 TGFb inh inconclusive and TGFb COP inh 37%.
`O=C(CNc1ccc(Cl)c(C(F)(F)F)c1)N1CCN(S(=O)(=O)c2ccccc2)CC1` gave KB-3-1 tox inactive, TGFb inhibitor 13µM*, HepG2 tox-1 -8%, ATXN viability inactive, KB-V1 cytotox inconclusive, ATXN2 expr inh -6%, TGFb confirm 12µM*, HepG2 tox-2 -3%, CCL64 TGFb inh -25% and TGFb COP inh -10%.
CCOC(=O)N1CCc2c(sc(NCc3cccs3)c2C(=O)Nc2cc(Cl)ccc2OC)C1 was read as TGFb inhibitor inconclusive and HepG2 tox-1 -9%.
Screening O=C(N/N=C/c1ccc[nH]1)c1ccc(COc2cccc3cccnc23)cc1 returned KB-3-1 tox 2.3µM*, TGFb inhibitor 1.8µM*, HepG2 tox-1 2%, ATXN viability inconclusive, KB-V1 cytotox inactive, ATXN2 expr inh 7.5µM*, TGFb confirm 18µM*, HepG2 tox-2 inconclusive, CCL64 TGFb inh 2.1µM* and TGFb COP inh 67%.
For CCCS(=O)(=O)Nc1ccc(Nc2c3ccccc3nc3ccccc23)c(OC)c1 the results were KB-3-1 tox inconclusive, TGFb inhibitor 10µM*, HepG2 tox-1 -84%, ATXN viability 12µM*, KB-V1 cytotox 23µM*, ATXN2 expr inh inconclusive, TGFb confirm inconclusive, HepG2 tox-2 15µM*, CCL64 TGFb inh 13µM* and TGFb COP inh 5%.
For CCO[C@@H]1OC(C(=O)NCc2nc3ccccc3[nH]2)=C[C@H](C(C)(C)C)[C@H]1CCCO the results were KB-3-1 tox 1.3µM*, TGFb inhibitor 1.6µM*, HepG2 tox-1 -5%, ATXN viability inconclusive, KB-V1 cytotox inactive, ATXN2 expr inh 4%, TGFb confirm inconclusive, HepG2 tox-2 6%, CCL64 TGFb inh inconclusive and TGFb COP inh -25%.
Screening COc1ccc(NC(=O)CSc2nccn2C)c([N+](=O)[O-])c1 returned KB-3-1 tox inactive, TGFb inhibitor 5%, HepG2 tox-1 -3%, ATXN viability inactive, KB-V1 cytotox inactive and ATXN2 expr inh 45%.
For CC(C)Cn1cc(NC(=O)Nc2cccc(C(F)(F)F)c2)c2ccccc2c1=O the results were KB-3-1 tox inconclusive, TGFb inhibitor inconclusive, HepG2 tox-1 -32%, ATXN viability inactive, KB-V1 cytotox inactive and ATXN2 expr inh -19%.
COc1ccc(Cn2c(CCC(=O)Nc3cccc(Cl)c3)nc3cccnc32)cc1 was read as KB-3-1 tox inactive, TGFb inhibitor -9%, HepG2 tox-1 -21%, ATXN viability inactive, KB-V1 cytotox inactive and ATXN2 expr inh -17%.
Screening C[C@H](CO)N1C[C@H](C)[C@@H](CN(C)CC2CC2)Oc2c(NC(=O)C3CC3)cccc2C1=O returned KB-3-1 tox inactive, TGFb inhibitor -18%, HepG2 tox-1 -16%, ATXN viability inactive, KB-V1 cytotox inactive and ATXN2 expr inh -5%.
Screening O=C(Nc1ccc2nc(-c3ccccc3)[nH]c2c1)c1ccco1 returned KB-3-1 tox inconclusive, TGFb inhibitor -4%, HepG2 tox-1 -4%, ATXN viability inactive, KB-V1 cytotox inactive and ATXN2 expr inh 36%.
Cc1ccnc(NC(=O)CCCOc2cc(=O)n(C)c3ccccc23)c1 was read as KB-3-1 tox 3.7µM*!, TGFb inhibitor 2.2µM*, HepG2 tox-1 -1%, ATXN viability inactive, KB-V1 cytotox 8.2µM*!, ATXN2 expr inh 1.3µM*!, TGFb confirm 5.8µM*, HepG2 tox-2 4.1µM*, CCL64 TGFb inh 26µM* and TGFb COP inh 22%.
For O=[N+]([O-])c1ccc(N2CCN(Cc3ccccc3)CC2)c2c1no[n+]2[O-] the results were KB-3-1 tox 2.1µM*, TGFb inhibitor 3.2µM*, HepG2 tox-1 3.5µM*, ATXN viability 3.5µM*, KB-V1 cytotox 6.5µM*, TGFb confirm inconclusive, HepG2 tox-2 4.1µM*, CCL64 TGFb inh 5.2µM* and TGFb COP inh inconclusive.

High-throughput results as filed in PubChem.
